Laboratory results: paper PMC9911399, “Two distinct binding modes provide the RNA-binding protein RbFox with extraordinary sequence specificity”
Positions count from the first letter of the chain named. Over roughly 16,000 sequences, “ka relative to ugcaugu” has its median near 0.096; the highest 2% begin near 0.35. This excerpt belongs to a sample that is enriched for the highest values.

T1: RBFOX1 RRM RbFoxmut (Fox-RRM*) (Homo sapiens, UniProt Q9NWB1 109-208, R118D;E147R;N151S;E152T)
T1 sequence: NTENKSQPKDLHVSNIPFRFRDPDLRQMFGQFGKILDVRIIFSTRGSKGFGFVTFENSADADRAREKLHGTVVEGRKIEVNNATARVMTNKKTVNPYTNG

B1: GCUAGGC (DNA:RNA)
RNA: GGGAGACCGGAAUUCAGAUUGUCCGCUAGGCUUAAAUCCCGUCGUAGCCACCA
DNA 1: CAATCTGAATTCCGGTCTCCC
DNA 2: TGGTGGCTACGACGGGATT
B2: UGCACAU (DNA:RNA)
RNA: B1 RNA with G25U, C26G, U27C, G29C, G30A, C31U
DNA 1: CAATCTGAATTCCGGTCTCCC
DNA 2: TGGTGGCTACGACGGGATT
B3: GACAGGU (DNA:RNA)
RNA: B1 RNA with C26A, U27C, C31U
DNA 1: CAATCTGAATTCCGGTCTCCC
DNA 2: TGGTGGCTACGACGGGATT
B4: AGUUAAU (DNA:RNA)
RNA: B1 RNA with G25A, C26G, A28U, G29A, G30A, C31U
DNA 1: CAATCTGAATTCCGGTCTCCC
DNA 2: TGGTGGCTACGACGGGATT
B5: UCGCGUC (DNA:RNA)
RNA: B1 RNA with G25U, U27G, A28C, G30U
DNA 1: CAATCTGAATTCCGGTCTCCC
DNA 2: TGGTGGCTACGACGGGATT
B6: GUGUGUC (DNA:RNA)
RNA: B1 RNA with C26U, U27G, A28U, G30U
DNA 1: CAATCTGAATTCCGGTCTCCC
DNA 2: TGGTGGCTACGACGGGATT
B7: CUUGUCC (DNA:RNA)
RNA: B1 RNA with G25C, C26U, A28G, G29U, G30C
DNA 1: CAATCTGAATTCCGGTCTCCC
DNA 2: TGGTGGCTACGACGGGATT
B8: UCGUGUC (DNA:RNA)
RNA: B1 RNA with G25U, U27G, A28U, G30U
DNA 1: CAATCTGAATTCCGGTCTCCC
DNA 2: TGGTGGCTACGACGGGATT
B9: UUGUGUG (DNA:RNA)
RNA: B1 RNA with G25U, C26U, U27G, A28U, G30U, C31G
DNA 1: CAATCTGAATTCCGGTCTCCC
DNA 2: TGGTGGCTACGACGGGATT
B10: CCUUGUC (DNA:RNA)
RNA: B1 RNA with G25C, A28U, G30U
DNA 1: CAATCTGAATTCCGGTCTCCC
DNA 2: TGGTGGCTACGACGGGATT
B11: UUGGGUG (DNA:RNA)
RNA: B1 RNA with G25U, C26U, U27G, A28G, G30U, C31G
DNA 1: CAATCTGAATTCCGGTCTCCC
DNA 2: TGGTGGCTACGACGGGATT
B12: UUGUCCC (DNA:RNA)
RNA: B1 RNA with G25U, C26U, U27G, A28U, G29C, G30C
DNA 1: CAATCTGAATTCCGGTCTCCC
DNA 2: TGGTGGCTACGACGGGATT
B13: UUGUGUC (DNA:RNA)
RNA: B1 RNA with G25U, C26U, U27G, A28U, G30U
DNA 1: CAATCTGAATTCCGGTCTCCC
DNA 2: TGGTGGCTACGACGGGATT
B14: UUGGGAA (DNA:RNA)
RNA: B1 RNA with G25U, C26U, U27G, A28G, G30A, C31A
DNA 1: CAATCTGAATTCCGGTCTCCC
DNA 2: TGGTGGCTACGACGGGATT
B15: UUGGGGG (DNA:RNA)
RNA: B1 RNA with G25U, C26U, U27G, A28G, C31G
DNA 1: CAATCTGAATTCCGGTCTCCC
DNA 2: TGGTGGCTACGACGGGATT
B16: UCGCGUG (DNA:RNA)
RNA: B1 RNA with G25U, U27G, A28C, G30U, C31G
DNA 1: CAATCTGAATTCCGGTCTCCC
DNA 2: TGGTGGCTACGACGGGATT
B17: AUGACGA (DNA:RNA)
RNA: B1 RNA with G25A, C26U, U27G, G29C, C31A
DNA 1: CAATCTGAATTCCGGTCTCCC
DNA 2: TGGTGGCTACGACGGGATT
B18: UACCUCG (DNA:RNA)
RNA: GGGAGACCGGAAUUCAGAUUGUCCUACCUCGUUAAAUCCCGUCGUAGCCACCA
DNA 1: CAATCTGAATTCCGGTCTCCC
DNA 2: TGGTGGCTACGACGGGATT
B19: UUUCACA (DNA:RNA)
RNA: B18 RNA with A26U, C27U, U29A, G31A
DNA 1: CAATCTGAATTCCGGTCTCCC
DNA 2: TGGTGGCTACGACGGGATT
B20: AGUUGGC (DNA:RNA)
RNA: B1 RNA with G25A, C26G, A28U
DNA 1: CAATCTGAATTCCGGTCTCCC
DNA 2: TGGTGGCTACGACGGGATT

What follows are binders tested against T1, RBFOX1 RRM RbFoxmut (Fox-RRM*) (assay: EMSA; HiTS-Eq, 1 nM pool, 10 min; buffer printed only for the single-RNA assays: 10 mM Tris pH 7.5, 150 mM NaCl, 3.4 mM EDTA, 0.001% NP-40, 30 C). Details: tags: His6 N-terminal (pET28a); label: 5' 32P.
Procedure, shortened: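 Purified RbFox RRM (wild type or mutant) was equilibrated for 10 min in 50 µL with 1 nM of a 5′-radiolabelled pool of RNA with 7 randomized nucleotides, its flanks annealed to DNA oligonucleotides, across increasing protein concentrations. Free RNA was separated by 8% native PAGE, excised, reverse-transcribed, PCR-barcoded and sequenced on an Illumina HiSeq 2500. Relative association constants came from read-count changes of each variant against the control reaction, normalised to the cognate motif.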
B1 was tested, and the binding signal was 0.0891 KA relative to UGCAUGU.
For B2, the binding signal was 0.0893 KA relative to UGCAUGU.
With B3 the binding signal was 0.0716 KA relative to UGCAUGU.
B4 was tested, and the binding signal was 0.0918 KA relative to UGCAUGU.
B5 was tested, and the binding signal was 0.145 KA relative to UGCAUGU.
For B6, the binding signal was 0.329 KA relative to UGCAUGU.
B7 was tested, and the binding signal was 0.107 KA relative to UGCAUGU.
With B8 the binding signal was 0.359 KA relative to UGCAUGU.
With B9 the binding signal was 0.491 KA relative to UGCAUGU.
In the case of B10, the binding signal is reported as 0.226 KA relative to UGCAUGU.
For B11, the binding signal was 0.373 KA relative to UGCAUGU.
In the case of B12, the binding signal is reported as 0.0731 KA relative to UGCAUGU.
With B13 the binding signal was 0.357 KA relative to UGCAUGU.
B14 was tested, and the binding signal was 0.14 KA relative to UGCAUGU.
For B15, the binding signal was 0.0724 KA relative to UGCAUGU.
B16 was tested, and the binding signal was 0.153 KA relative to UGCAUGU.
With B17 the binding signal was 0.0609 KA relative to UGCAUGU.
With B18 the binding signal was 0.107 KA relative to UGCAUGU.
For B19, the binding signal was 0.0896 KA relative to UGCAUGU.
For B20, the binding signal was 0.107 KA relative to UGCAUGU.
